Test results published in PubChem BioAssay (EPA / NIEHS).
The source made the active and inactive calls. The calls were made as follows: active = hit-call score of the fitted dose curve at least 0.9, where 1 is the maximum; inactive = score below 0.9.

The molecules below were run on Nuclear factor erythroid 2-related factor 2 (Homo sapiens) (UniProt Q16236) (assay: LTEA_HepaRG_NFE2L2: Life Technologies and Expression Analysis (LTEA) Assay for Nuclear factor erythroid 2-related factor 2 (NFE2L2) Transcription Factor using HepaRG (AID 2283527;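 as to outcome: TaqMan qRT-PCR transcript level normalised to ACTB GAPDH and POLR2A housekeeping genes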)). Conditions: mRNA level, 48 h; actives raise or lower the signal.
Sequence of Nuclear factor erythroid 2-related factor 2 (Homo sapiens) (Q16236 whole entry, looked up): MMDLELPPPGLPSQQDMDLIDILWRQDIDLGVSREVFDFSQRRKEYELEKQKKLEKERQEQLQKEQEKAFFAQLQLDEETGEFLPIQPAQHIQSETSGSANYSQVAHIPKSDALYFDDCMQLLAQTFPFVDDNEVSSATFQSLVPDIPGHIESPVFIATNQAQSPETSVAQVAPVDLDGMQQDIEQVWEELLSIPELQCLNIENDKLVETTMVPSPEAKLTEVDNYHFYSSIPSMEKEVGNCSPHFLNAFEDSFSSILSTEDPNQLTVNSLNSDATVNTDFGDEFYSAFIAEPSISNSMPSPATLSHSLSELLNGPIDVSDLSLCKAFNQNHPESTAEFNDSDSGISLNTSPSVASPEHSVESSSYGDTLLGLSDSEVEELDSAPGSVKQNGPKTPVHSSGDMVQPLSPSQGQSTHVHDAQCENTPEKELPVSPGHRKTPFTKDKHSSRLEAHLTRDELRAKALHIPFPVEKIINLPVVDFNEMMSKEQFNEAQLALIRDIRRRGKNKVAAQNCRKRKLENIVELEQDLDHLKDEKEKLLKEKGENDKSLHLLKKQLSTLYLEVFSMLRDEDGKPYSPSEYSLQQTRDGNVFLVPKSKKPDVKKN
Method: LTEA_HepaRG is a cell based, multiplexed-readout assay that uses HepaRG, a human liver cell line, with measurements taken at 48 hours after chemical dosing on a 96-well plate.LTEA_HepaRG_NFE2L2 is one of 102 assay component(s) measured in the LTEA HepaRG cell culture assay. It is a marker of Inflammation/injury.Data from the assay component LTEA_HepaRG_NFE2L2 was analyzed into 1 endpoint. This assay endpoint, LTEA_HepaRG_NFE2L2, was analyzed with bidirectional fitting relative to DMSO as the negative control and baseline of activity. Using a type of inducible reporter, measures of mRNA induction for gain or loss-of-signal activity can be used to understand regulation of transcription factor activity. To generalize the intended target to other relatable targets, this assay endpoint is annotated to the dna binding intended target family, where the subfamily is basic leucine zipper.
A total of 1060 chemcials from the ToxCast library were tested in eight-point concentration-response experiments. Cell culture and cytotoxicity assays were conducted at Thermo Fisher Scientific's Custom Services facility (Madison, WI). A single lot of human HepaRG cells (Thermo Fisher Scientific, Frederick, MD) was used for the cell culture experiments. 96-well format collagen type I coated plates of human HepaRG cells were prepared using established methods. Briefly, cryopreserved HepaRG cells were thawed, plated at a density of approximately 100,000 cells/well in HepaRG Thaw, Plate, and General Purpose media (HPRG770, Thermo Fisher Scientific), and incubated for 48 hours. 0.5% DMSO was selected as vehicle control to balance the requisite need of DMSO in HepaRG cultures to maintain differentiation (for example, baseline metabolism, proportions of hepatocytes vs. cholangiocytes), while enabling further hepatic receptor pathway activation (for example, PXR and CAR) in response to chemical exposure. 48 hours after plating, the culture medium was replaced with HepaRG Serum-Free Incudtion Media. Cells were exposed to each test chemical in duplicate and maintained in CO2 incubators for another 48 hours. Chemical plates were thawed to room temperature and 200x concentrations of treatment groups were prepared. 8-point conentration-reponse curves were made with the highest exposure at 100 uM, followed by half-log dilutions, all in 0.5% DMSO. Each test plate contained variouse controls, induction positive controls (1mM phenobarbital), cytotoxicity positive controls ([…] aflatoxin B1), vehicle controls (0.5% DMSO), and total lysis controls (0.5% DMSO). Cell morphology images were taken using an Essen IncuCyte FLR automated microscope, with six 96-well plates imaged in about 24 minutes. Images were captured and exported and JPEG files. Spent culture media was transfered to black-well plates for the LDH assay, and remaining media was sorted at -80 C for later use. Cells were treated with RLT buffer and frozen until shipped for gene expression analysis. Total RNA was isolated from the cell suspension in 75 uL of Buffer RLT (Qiagen, Germantown, MD 20874) by Quintiles/Expression Analysis (Durham, NC) using a custom isolation procedure. Total RNA from each plate well was transferred to a preamplification plate. Fluidigm's 96.96 Dynamic ArrayTM (Fluidigm, Amsterdam, the Netherlands) technology was used for gene expression analyses by quantitative reverse transcription polymerase chain reaction (qRT-PCR, performed by Quintiles/Expression Analysis, Durham, NC)89. Standard TaqManTM Assays (Applied Biosystems/ThermoFisher Scientific, Foster City, CA) were used to assess the expression of 93 genes selected based on their selectivity and sensitivity to important hepatic receptors known to be modulated by environmental chemicals; importance in human hepatocyte functionality; and hepatotoxicity. […]

Row | Structure (SMILES) | outcome | AC50
1 | CCCCc1ccc2c(n1)[C@@H](c1ccc(OC)cc1C[C@H](C)C(=O)O)[C@H](C(=O)O)[C@H]2c1ccc2c(c1)OCO2 | inactive | –
2 | COCCOCCOC | – | 9.92 µM (active)
3 | O=C(OCCCCCOC(=O)c1ccccc1)c1ccccc1 | – | 0.145 µM (active)
4 | Cc1ccc(Cl)cc1 | inactive | –
5 | CN[C@H]1CC[C@@H](c2ccc(Cl)c(Cl)c2)c2ccc(S(N)(=O)=O)cc21 | – | 81.5 µM (active)
6 | Oc1ccc2c(c1)OC[C@@H](N1CCC(O)(c3ccc(F)cc3)CC1)[C@H]2O | inactive | –
7 | CCCCCCCCCCCCCCCCCC(=O)O | inactive | –
8 | C[Si]1(C)O[Si](C)(C)O[Si](C)(C)O[Si](C)(C)O1 | inactive | –
9 | CNC(=O)[C@H]1O[C@@H](n2cnc3c(NCc4cc(Cl)ccc4OCc4cc(C)no4)ncnc32)[C@H](O)[C@@H]1N | inactive | –
10 | O=c1c(O)c(-c2ccc(O)c(O)c2)oc2cc(O)cc(O)c12 | inactive | –
11 | CC1(C)NC(=O)NC1=O | inactive | –
12 | CCCCCCC(=O)OCC | inactive | –
13 | COc1ccc(C)cc1N | inactive | –
14 | CCOc1ccc2c(c1)C(C)=CC(C)(C)N2 | inactive | –
15 | FC(F)(F)C(F)(F)C(F)(F)C(F)(F)C(F)(F)C(F)(F)CCI | inactive | –
16 | COCCOC[C@H](CC1(C(=O)NC2CCC(C(=O)O)CC2)CCCC1)C(=O)Oc1ccc2c(c1)CCC2 (stereo not given in full) | inactive | –
17 | C[C@]12C=CC(=O)C=C1CC[C@@H]1[C@@H]2C(=O)C[C@@]2(C)[C@H]1CC[C@]2(O)C(=O)CO | inactive | –
18 | Cc1ccc(C)c(C)c1 | inactive | –
19 | CC(C)(C)c1cc(O)c(C(C)(C)C)cc1O | inactive | –
20 | CN1CCN(Cc2cc(-c3ccc4[nH]c(=O)oc4c3)co2)[C@@H](c2ccc(F)cc2)C1 | inactive | –

Row | Structure (SMILES) | outcome | AC50
21 | C=CCOC(=O)c1ccccc1C(=O)OCC=C | inactive | –
22 | CCOC(=O)CCC(=O)OCC | inactive | –
23 | Cc1ccccc1Cl | inactive | –
24 | CC1(C)CC(N=C=O)CC(C)(CN=C=O)C1 (stereo not given) | inactive | –
25 | Cc1ccc(C)c(O)c1C | inactive | –
26 | CCNc1cccc(C)c1 | inactive | –
27 | CC(=O)OCCOCCOCCOC(C)=O | inactive | –
28 | CNCc1cc(F)ccc1Oc1ccc(Cl)c(Cl)c1 | inactive | –
29 | CCCc1cc(=O)[nH]c(=S)[nH]1 | inactive | –
30 | CC(CO)OC(C)CO (stereo not given) (tested in a mixture with another compound) | inactive | –
31 | CCCCCCCCCCCCCCCC | inactive | –
32 | Cc1ccc2ncccc2c1 | inactive | –
33 | O=C(O)CCCCC(=O)O | inactive | –
34 | CC(=O)Oc1ccccc1C(=O)O | inactive | –
35 | NCC1(Cc2noc(=O)[nH]2)CCCCC1 | inactive | –
36 | Cc1cccc(Nc2cc(Cl)nc(SCC(=O)O)n2)c1C | inactive | –
37 | Clc1cc(Cl)c(Cl)cc1Cl | inactive | –
38 | CC(C)c1ccc(C(=O)N=C(N)N)cc1S(C)(=O)=O | – | 7.8 µM (active)
39 | Cc1nc(C)nc(N2C[C@@H](C)N(c3ccnc([C@@H](C)O)n3)[C@@H](C)C2)n1 | inactive | –
40 | NCCO | inactive | –
